The values that follow come from article PMC4336329 (PLoS ONE, 2015).

SMILES strings stand for the structures. Screen size: about 310,000 compounds; about 14,000 (4.5%) showed an effect of 50% or more. Effects have a minus sign here. What follows is part of a selection rich in strong results, with near analogues and random picks from the rest.
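Note: peak tail current of the secondary pulse compared with the same well before compound.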

human ether-à-go-go-related gene (hERG) potassium channel, sequence (Q12809 whole entry, looked up): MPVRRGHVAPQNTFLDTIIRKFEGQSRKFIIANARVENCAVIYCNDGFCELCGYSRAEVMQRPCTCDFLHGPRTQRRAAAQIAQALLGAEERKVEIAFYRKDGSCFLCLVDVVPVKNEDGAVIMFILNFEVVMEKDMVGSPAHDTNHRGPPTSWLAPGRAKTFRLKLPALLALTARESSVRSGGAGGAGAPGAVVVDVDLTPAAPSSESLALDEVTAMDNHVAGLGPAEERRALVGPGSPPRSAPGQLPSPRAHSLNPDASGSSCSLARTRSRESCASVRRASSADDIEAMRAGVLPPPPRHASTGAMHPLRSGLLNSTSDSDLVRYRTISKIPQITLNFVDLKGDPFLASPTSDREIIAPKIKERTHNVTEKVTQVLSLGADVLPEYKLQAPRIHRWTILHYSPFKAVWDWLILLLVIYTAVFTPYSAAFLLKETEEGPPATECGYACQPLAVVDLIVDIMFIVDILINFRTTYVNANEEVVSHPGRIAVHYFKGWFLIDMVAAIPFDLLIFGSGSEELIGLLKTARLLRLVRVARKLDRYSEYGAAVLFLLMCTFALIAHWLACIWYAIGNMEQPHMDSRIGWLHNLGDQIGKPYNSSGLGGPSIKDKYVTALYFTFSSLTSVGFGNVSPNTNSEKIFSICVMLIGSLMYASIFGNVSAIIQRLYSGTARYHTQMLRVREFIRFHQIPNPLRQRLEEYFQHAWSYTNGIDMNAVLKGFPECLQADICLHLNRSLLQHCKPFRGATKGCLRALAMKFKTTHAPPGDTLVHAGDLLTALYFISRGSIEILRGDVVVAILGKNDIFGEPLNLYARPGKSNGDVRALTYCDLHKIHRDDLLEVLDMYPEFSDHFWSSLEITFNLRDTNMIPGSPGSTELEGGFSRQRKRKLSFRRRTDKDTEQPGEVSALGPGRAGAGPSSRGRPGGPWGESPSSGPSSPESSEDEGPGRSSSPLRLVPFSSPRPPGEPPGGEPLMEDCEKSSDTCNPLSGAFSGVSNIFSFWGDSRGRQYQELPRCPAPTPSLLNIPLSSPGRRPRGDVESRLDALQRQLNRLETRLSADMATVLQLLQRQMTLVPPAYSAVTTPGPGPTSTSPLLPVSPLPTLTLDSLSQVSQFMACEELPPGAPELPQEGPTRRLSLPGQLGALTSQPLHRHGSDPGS

The assay concerns the target human ether-à-go-go-related gene (hERG) potassium channel (human, UniProt Q12809). Kind of assay: primary screen, population patch clamp on CHO cells stably expressing hERG; higher = less effect of the substance.
With `CC(C)(C)C(=O)N1CCN(c2ncccc2C(F)(F)F)CC1`, the “hERG current change (%, negative = inhibition) at 10uM” value is 1.88%.
As for `COc1ccc(N2CCN(C(=O)CCNS(=O)(=O)c3ccc(Br)s3)CC2)cc1`, the figure is -50.6%; as for `O=C(COC(=O)c1ccc(NS(=O)(=O)c2ccc3c(c2)OCCO3)cc1)NC1CC1`, -1.56%.
Regarding `CCOC(=O)C1(Cc2ccc(Cl)cc2)CCN(C(=O)c2cnc(C)cn2)CC1`, the “hERG current change (%, negative = inhibition) at 10uM” value is recorded as -57.1%.
Consider `O=C(C1CCN(C2CCN(Cc3ccsc3)CC2)CC1)N1CCOCC1`, for which the “hERG current change (%, negative = inhibition) at 10uM” value is recorded as -3.8%.
As for `FC(F)(F)c1nc2ccccc2nc1N/N=C\c1ccccc1`, the figure is 12.3%; as for `O=Cc1c[nH]c2ccc(C(=O)c3ccccc3)cc12`, 3.97%; as for `CC1CCN(c2nc(N3CCCCC3)nc(N3CCCCC3)n2)CC1`, 9.57%.
As for `COc1ccc(S(=O)(=O)N2CCC(C(=O)NCC3CCCO3)CC2)cc1C` (centres unmarked), the figure is 9.95%; as for `Cc1cccc(-c2cc3nc4c(c(N5CCC6(CC5)OCCO6)n3n2)CCCC4)c1`, 10.2%.
As for `COC(C[C@H]1O[C@@H]1C(=O)COCc1ccccc1)OC`, the figure is 4.27%; as for `CNC(=O)c1csc(-c2ccc(Cl)cc2)n1`, -4.29%.
Regarding `Cn1nnnc1NCc1ccccc1F`, the “hERG current change (%, negative = inhibition) at 10uM” value is on record as 4.52%.
As for `CS(=O)(=O)c1ccc2nnn(OCC(=O)Nc3ccc(Br)cc3Br)c2c1`, the figure is 7.34%; as for `OCCOCCNc1ncnc2c1cnn2-c1ccccc1`, 9.79%.
As for `O=C(NCc1ccco1)c1ccc(S(=O)(=O)c2cccc(S(=O)(=O)N3CCOCC3)c2)cc1`, the figure is 2.58%; as for `COc1ccc2ncc(S(=O)(=O)c3ccccc3)c(N3CCN(c4ccccc4)CC3)c2c1`, -8.4%; as for `C#CCOCCOCCOCCNc1nc(N2CCN(C(=O)[C@H](CCCCN)n3cc([C@@H](N)CC(C)C)nn3)CC2)nc(N2CCN(C(=O)[C@H](CCCCN)n3cc([C@@H](N)CC(C)C)nn3)CC2)n1.Cl`, 4.98%.
As for `COc1ccc(C)cc1Nc1n[n+](-c2ccccc2)c(-c2c(Cl)cccc2Cl)s1.[Cl-]`, the figure is -55.9%.
`CN(C)CCNc1oc(COc2ccc(Cl)cc2Cl)nc1C#N`: the “hERG current change (%, negative = inhibition) at 10uM” value was determined as 15.3%.
Consider `O=C(O)c1cc(-c2ccccc2)nn1CC1CC(c2cccnc2)=NO1` (centres unmarked), for which the “hERG current change (%, negative = inhibition) at 10uM” value is reported as 6.86%.
For `O=C(CSc1nnc(-c2ccc(S(=O)(=O)N3CCOCC3)cc2)o1)c1ccccc1F`, the “hERG current change (%, negative = inhibition) at 10uM” value is 1.84%.
As for `Cn1cnnc1SCC(=O)Nc1ccccc1C(=O)NC1CCCC1`, the figure is 11.8%.
As for `N#C/C(=C/c1cc(Br)cs1)C(=O)NCC1CCCO1` (centres unmarked), the figure is -14.8%; as for `CC(C)[C@@H](N)C(=O)N/N=C/c1ccc2nccnc2c1.Cl`, 17.1%.
As for `CCn1cc(C(=O)NCCCN2CCC(C)CC2)c(=O)c2cc(S(=O)(=O)N3CCOCC3)ccc21`, the figure is -17.1%; as for `CCOC(=O)CCCCCNC(=O)c1c(O)[nH]c(=O)[nH]c1=O`, 17.7%; as for `C/C(=N\NC(=O)CN(c1ccc(C)cc1)S(C)(=O)=O)c1cccs1`, -8.31%.
For the compound `CCn1c(N2CCN(CC(=O)c3c(C)n(C)c4ccc(OC)cc34)CC2)nc2c1c(=O)[nH]c(=O)n2C`, the “hERG current change (%, negative = inhibition) at 10uM” value is listed as 3.19%.
Consider `O=C(c1ccc([N+](=O)[O-])cc1)N1CCSC1c1ccc(Cl)cc1` (centres unmarked), for which the “hERG current change (%, negative = inhibition) at 10uM” value is recorded as -76.9%.
On to `C[C@]12CC[C@@H](O)C[C@@H]1CC[C@@H]1[C@@H]2CC[C@]2(C)C(=O)CC[C@@H]12`, for which the “hERG current change (%, negative = inhibition) at 10uM” value was 5.99%.
As for `CCOC(=O)C1=c2s/c(=C\c3cccnc3)c(=O)n2C(N)=C(C(=O)OC)C1c1cccnc1` (centres unmarked), the figure is 14.7%.
As for `CCN(CC)CCn1c(NC(=O)c2ccc(C)cc2)nc2ccccc21`, the figure is -63.2%; as for `CCOC(=O)C1(CCc2ccccc2)CCN(Cc2c(O)cccc2OC)CC1`, -95.1%.
As for `CCN(CC(=O)NCc1ccc(Cl)cc1)C(=O)/C=C/c1ccc(C#N)cc1`, the figure is -62%; as for `COc1ccc(S(=O)(=O)N2CCC(N3CCN(c4ccccc4)CC3)CC2)cc1`, -8.52%; as for `CCN(CC(=O)NCCc1ccc(S(N)(=O)=O)cc1)Cc1nc2ccccc2c(=O)[nH]1`, 17.9%.
Regarding `CN(Cc1nc(-c2cnccn2)no1)Cc1n[nH]c2c1CCCCC2`, the “hERG current change (%, negative = inhibition) at 10uM” value is listed as -0.424%.
As for `COc1ccc(OC)c(S(=O)(=O)Nc2cc3c4c(c2)CCN4C(=O)CC3)c1`, the figure is -2.69%.
As for `CN1C(=O)N(C)C(=O)C2(Cc3cc([N+](=O)[O-])ccc3N3CCN(C(=O)c4ccccc4)CC32)C1=O` (centres unmarked), the figure is -65%.
As for `Cn1c(=O)c2[nH]c(COc3ccc(C(C)(C)C)cc3)nc2n(C)c1=O`, the figure is -55.1%.
For the compound `O=C1C2CCCN2C(=O)N1CCCCN1CCN(CCO)CC1` (centres unmarked), the “hERG current change (%, negative = inhibition) at 10uM” value amounted to -14.9%.
Regarding `CC(C)(C)c1nn(-c2ccccc2)c2[nH]c(=O)c(CNc3ccc4c(c3)OCCO4)cc12`, the “hERG current change (%, negative = inhibition) at 10uM” value came to -4.99%.
As for `CCOc1cc(C(=O)OCC(=O)Nc2cc(C)on2)cc(OCC)c1OCC`, the figure is 2.29%; as for `CCc1cc(=O)oc2cc(C)cc(OCC(=O)NCc3ccncc3)c12`, -54.8%; as for `O=C(C1CCN(Cc2ccc(F)cc2)CC1)N(CCO)Cc1ccccc1`, -10.6%.
As for `CC(C)c1ccc(NC(=O)C2CCN(C(=O)[C@@H]3Cc4ccccc4CN3)CC2)cc1`, the figure is -67.4%; as for `CCC/C(O)=C1\C(=O)CC(c2ccccc2)CC1=NCCc1c(C)[nH]c2ccccc12` (centres unmarked), -39.3%.
As for `Cc1ccc(N2CCN(S(=O)(=O)c3ccc4oc(=O)ccc4c3)CC2)cc1Cl`, the figure is 3.42%.
For the compound `Cc1ccc(S(=O)(=O)N(CC(=O)N2CCC(C)CC2)c2ccccc2)cc1`, the “hERG current change (%, negative = inhibition) at 10uM” value was -26.4%.
As for `CCOC(=O)N/N=C(\C)c1cccs1`, the figure is 20.2%; as for `COc1ccc(CC2(CO)CCN(Cc3cnn(-c4ccc(F)cc4)c3)CC2)cc1`, -76.4%.
As for `CCc1cccc(NC2c3ccccc3C(=O)N2c2cccnc2)c1` (centres unmarked), the figure is -10.2%.
